Assay results as given in PubChem BioAssay.
Activity calls are given as the source filed them. Unless noted, how the calls were made is not given here.

What was measured:
[1] = test system: XIP peptide (Xip251-270) binding; assay: XIP fragment 251-270 binding compounds – biochemical, small-molecule microarray, fluorescence 635/667 nm, 0.1 µg/mL protein, primary screen (AID 1182); settings: fluorescent protein binding, 635 nm, higher = more signal, called active from +8 up or from −8 down
XIP peptide (Xip251-270) = assay: compounds binding XIP fragment 251-270 – biochemical, small-molecule microarray, fluorescence 635/667 nm, 0.5 µg/mL protein, primary screen (AID 1183); settings: fluorescence 635 nm, higher = more signal
[2] = blood-stage malaria parasite viability loss – strain 3D7, DAPI fluorescence, 100 nL, primary screen (AID 1184);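 further: parasites grown inside human red blood cells in medium with human serum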; settings: P. falciparum 3D7 growth, 3 d, higher = more signal
[3] = target: Homeobox protein Hox-A13 (Mus musculus) (UniProt Q62424); assay: disruptors of Hoxa13 oligonucleotide interaction – biochemical, fluorescence polarization, labeled oligonucleotide, primary screen (AID 1185); settings: Hoxa13:DNA binding, 15 min, higher = more signal, called active from +8 up or from −8 down
[4] = blockers of DNA damage checkpoint Chk1 activation – imaging, HeLa, hydroxyurea, phospho-Chk1 antibody, percent positive cells, primary screen (AID 1186); settings: hydroxyurea-induced phospho-Chk1 immunofluorescence imaging, higher = more signal
[5] = blockers of DNA damage checkpoint Chk1 activation – imaging, HeLa, hydroxyurea, phospho-Chk1 nuclear intensity, primary screen (AID 1187); settings: hydroxyurea-induced phospho-Chk1 immunofluorescence imaging, higher = more signal

Chain of Homeobox protein Hox-A13 (Mus musculus) (Q62424 whole entry, looked up): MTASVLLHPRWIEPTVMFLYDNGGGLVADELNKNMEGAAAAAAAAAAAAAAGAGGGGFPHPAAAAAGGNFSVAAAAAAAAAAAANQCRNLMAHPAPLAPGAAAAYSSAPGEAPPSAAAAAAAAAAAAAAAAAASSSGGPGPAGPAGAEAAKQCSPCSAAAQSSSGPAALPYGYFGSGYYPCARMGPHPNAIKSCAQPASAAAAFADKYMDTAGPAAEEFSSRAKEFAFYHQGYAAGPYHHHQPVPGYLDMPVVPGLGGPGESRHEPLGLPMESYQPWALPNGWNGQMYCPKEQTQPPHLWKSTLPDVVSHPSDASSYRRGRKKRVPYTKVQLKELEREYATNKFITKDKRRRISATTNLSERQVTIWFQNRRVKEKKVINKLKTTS

Row | SMILES | composite z-score [1] | composite z-score (XIP peptide (Xip251-270)) | z-score [2] | z-score [3] | z-score [4] | z-score [5]
1 | O=C(NCC(F)(F)F)[C@@H]1c2ccccc2C(=O)N(C2CCCCC2)[C@H]1c1ccc(CO)cc1 | 0.0572 (inactive) | 0.434 | -0.676 | -3.32 (inactive) | 0.142 (inactive) | -0.156 (inactive)
2 | NCCCCCNC(=O)[C@@H]1C[C@@H]2C(=O)N[C@@H](Cc3ccccc3)C(=O)N2[C@@H]1c1cccc(OCCO)c1 | 0.251 (inactive) | 0.595 | 0.304 | -4.39 (inactive) | -0.143 (inactive) | -0.223 (inactive)
3 | CCOC(=O)C[C@H]1[C@H](OC(=O)c2ccc(C(=O)c3ccccc3)cc2)[C@@H](NC(=O)c2ccc(-c3ccccc3)cc2)c2cc(OCCCO)ccc2N1C(=O)c1ccccc1 | 0.233 (inactive) | 0.549 | -0.786 | -1.36 (inactive) | 0.428 (inactive) | 0.303 (inactive)
4 | O=C1O[C@H](c2ccccc2)[C@H](c2ccccc2)N2[C@H]1[C@@H](C(=O)O)[C@]1(C(=O)Nc3ccc(C#CC4=CCCCC4)cc31)[C@H]2c1ccccc1OCCO | 0.746 (inactive) | 0.745 | -1.86 | -2.65 (inactive) | 0.144 (inactive) | -0.0653 (inactive)
5 | O=C1c2ccccc2[C@](Cc2ccccc2I)(C(=O)NC2CC2)[C@H](c2ccc(CO)cc2)N1C1CCCCC1 | 0.247 (inactive) | 0.743 | -1.77 | -3.63 (inactive) | -0.199 (inactive) | -0.0711 (inactive)
6 | CC(C)N1C(=O)c2ccccc2[C@](C)(C(=O)NCc2ccccc2)[C@@H]1c1ccc(CO)cc1 | -0.534 (inactive) | 0.48 | -0.771 | -1.51 (inactive) | 0.0268 (inactive) | 0.0578 (inactive)
7 | COC(=O)[C@@]1(Cc2ccc(F)cc2)[C@H]2c3cc(C(=O)N4CCCC4)n(Cc4cc(C)n(C)n4)c3C[C@H]2CN1C(=O)c1ccccc1 | 1.55 (inactive) | 0.759 | -1.58 | -3.99 (inactive) | 0.611 (inactive) | 0.53 (inactive)
8 | COCCOC(=O)N1C(=O)[C@@]2(c3cc(C#CC4=CCCCC4)ccc31)[C@H](C(N)=O)[C@H]1C(=O)O[C@H](c3ccccc3)[C@H](c3ccccc3)N1[C@@H]2c1ccc(OCCO)cc1 | 0.134 (inactive) | 0.729 | -2 | 2.15 (inactive) | -0.116 (inactive) | -0.321 (inactive)
9 | [N-]=[N+]=Nc1ccccc1C[C@@]1(C(=O)NCCN2CCOCC2)N=C(c2ccc(OCCCO)cc2)O[C@@H]1c1ccccc1 | 0.58 (inactive) | 0.827 | -2.33 | -4.23 (inactive) | -0.785 (inactive) | -1.11 (inactive)
10 | COc1ccc([Si](C)(C)[C@H]2[C@H](CC(=O)N3Cc4ccccc4C[C@H]3CO)O[C@@]3(C(=O)N(Cc4ccc(N5CCC5=O)cc4)c4ccccc43)[C@@H]2C)cc1 | 0.0316 (inactive) | 0.817 | -1.95 | -3.83 (inactive) | -0.176 (inactive) | -0.0862 (inactive)
11 | CCOC(=O)C[C@H]1[C@H](OC(=O)c2cc3ccccc3oc2=O)[C@@H](NC(=O)C2CCCCC2)c2cc(OCCCO)ccc2N1C(=O)c1ccccc1 | -0.194 (inactive) | 0.327 | -1.73 | -3.06 (inactive) | 0.895 (inactive) | 1.11 (inactive)
12 | C#CCNC(=O)[C@H](Cc1ccccc1)NC(=O)CCC(=O)O | 0.234 (inactive) | -1.75 | -0.213 | -0.118 (inactive) | -0.482 (inactive) | -0.815 (inactive)
13 | COCCOC(=O)N1C(=O)[C@@]2(c3cc(C#Cc4ccc(OC)cc4)ccc31)[C@H](C(=O)N1CCCCCCC1)[C@H]1C(=O)O[C@H](c3ccccc3)[C@H](c3ccccc3)N1[C@@H]2c1ccc(OCCO)cc1 | 2.79 (inactive) | 0.635 | -2 | -15.8 (active) | -0.442 (inactive) | -0.617 (inactive)
14 | CCOC(=O)C[C@H]1[C@H](OC(=O)Cc2ccc3c(c2)OCO3)[C@@H](NC(=O)c2ccc(-c3ccccc3)cc2)c2cc(OCCCO)ccc2N1C(=O)Cc1ccc(OC)cc1 | 0.784 (inactive) | 0.0066 | -1.72 | -1.61 (inactive) | -0.324 (inactive) | -0.116 (inactive)
15 | COC(=O)C(CC#Cc1ccc2c(c1)[C@]1(C(=O)N2)[C@H](C(=O)O)[C@H]2C(=O)O[C@H](c3ccccc3)[C@H](c3ccccc3)N2[C@@H]1c1ccc(O)cc1)C(=O)OC | 0.12 (inactive) | 0.713 | 0.49 | -6.07 (inactive) | -0.287 (inactive) | -0.507 (inactive)
16 | COC(=O)[C@@]1(Cc2ccc(F)cc2)[C@H]2c3cc(C(=O)N(C)C)n(Cc4nc5ccccc5[nH]4)c3C[C@H]2CN1C(=O)c1ccccc1 | 0.642 (inactive) | 0.817 | -0.593 | -3.68 (inactive) | -0.11 (inactive) | -0.0626 (inactive)
17 | CC(C)c1ccc(NN2C(C(O)C(c3ccccc3)c3ccccc3)C=CC3C(=O)N(c4ccccc4)C(=O)C32)cc1 (stereo unspecified) | 0.234 (inactive) | 0.739 | -0.536 | -2.67 (inactive) | 0.286 (inactive) | 0.207 (inactive)
18 | O=C1O[C@H](c2ccccc2)[C@H](c2ccccc2)N2[C@H]1[C@@H](C(=O)NC[C@H](O)c1ccccc1)[C@]1(C(=O)Nc3ccccc31)[C@H]2c1ccc(OCCO)cc1 | 0.674 (inactive) | 0.809 | 0.249 | -5.01 (inactive) | -0.0282 (inactive) | 0.177 (inactive)
19 | O=C(O)[C@@]1(CCS(=O)(=O)c2ccccc2)COC(c2ccc(OCCCO)cc2)=N1 | -0.0596 (inactive) | -0.271 | 0.917 | -2.82 (inactive) | -0.333 (inactive) | -0.52 (inactive)
20 | COCCOC(=O)N1C(=O)[C@@]2(c3ccccc31)[C@H](c1ccccc1OCCO)N1[C@H](c3ccccc3)[C@H](c3ccccc3)OC(=O)[C@H]1[C@@H]2C(=O)Nc1nc2ccccc2s1 | 0.219 (inactive) | 0.823 | -0.697 | 0.922 (inactive) | 0.002 (inactive) | 0.122 (inactive)
21 | O=C1NC(=O)C2C1C=CC(C(O)c1ccccc1)N2Nc1ccc(Cl)cc1Cl (stereo unspecified) | -0.0839 (inactive) | 0.812 | 0.416 | -5.54 (inactive) | -0.346 (inactive) | -0.621 (inactive)
22 | COC(=O)[C@@]1(Cc2ccc(OC)cc2)[C@H]2c3cc(C(=O)N(C)C)n(CCN4CNCC4=O)c3C[C@H]2CN1C(=O)c1ccccc1 | 0.384 (inactive) | -0.144 | -1.23 | -4.73 (inactive) | -0.648 (inactive) | -0.397 (inactive)
23 | C=C(CCCC)C(=O)CC[C@@H](OC(=O)c1cccnc1)c1ccc(CO)o1 | 0.67 (inactive) | 0.561 | -0.46 | -4.35 (inactive) | 0.575 (inactive) | -0.023 (inactive)
24 | CCOC(=O)C1=CCC(c2ccc(C)cc2)N(S(=O)(=O)c2ccc(C)cc2)C1 (stereo unspecified) | 0.34 (inactive) | 0.46 | -1.65 | -2.32 (inactive) | 0.283 (inactive) | 0.449 (inactive)
25 | COCCOC(=O)N1C(=O)[C@@]2(c3cc(C#CC4=CCCCC4)ccc31)[C@H](C(=O)Nc1nc3ccccc3s1)[C@H]1C(=O)O[C@H](c3ccccc3)[C@H](c3ccccc3)N1[C@@H]2c1ccccc1OCCO | 0.494 (inactive) | 0.698 | -2.04 | 1.67 (inactive) | -0.169 (inactive) | -0.114 (inactive)
26 | O=C1C2C=CC(C(O)c3c(F)cccc3Cl)N(Nc3ccccc3)C2C(=O)N1c1ccccc1 (stereo unspecified) | 0.469 (inactive) | 0.702 | -0.342 | -3.25 (inactive) | 0.653 (inactive) | 0.683 (inactive)
